5 compounds from PubChem BioAssay can be followed below.

A short description of assay [1]: compounds binding Alexa647 anti-His antibody – biochemical, small-molecule microarray, 635 nm fluorescence, artefact control for SMM control protein annotation, primary screen (AID 1128).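 Also: score merges feature fluorescence with signal-to-noise for each printed compound spot.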 The settings on record: higher = more signal.
Assay [2] has as its system Human papillomavirus type 1a E7 protein (residues 1-88). Put plainly: HPV1a E7 small-molecule binders, primary screen, biochemical, small-molecule microarray, residues 1-88, 635 nm (AID 1129). To be noted: small-molecule microarray binding, fluorescence 635 nm; higher = more signal.
The target in assay [3] is Focal adhesion kinase 1 (Homo sapiens) (UniProt Q05397). Put plainly: PTK2 protein binding on printed compound slides – biochemical, small-molecule microarray, 635/667 nm fluorescence, BSA, DTT, primary screen (AID 1130).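 Also: composite of spot emission at 667 nm and signal to noise over triplicate slides.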 The settings on record: 635 nm fluorescence, higher = more signal.
The subject of assay [4] is Fibrinogen (Alexa647-labelled). Kind of assay: Alexa647-fibrinogen binding to printed small molecules – biochemical, small-molecule microarray, 635/667 nm fluorescence, artefact control for SMM control-protein annotation, profiling panel (AID 1131).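 Also: z-score merges 667 nm fluorescence with per-spot signal-to-noise over triplicate slides.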 The settings on record: fibrinogen-A647 binding fluorescence, higher = more signal.
Assay [5] addresses Follistatin (Homo sapiens) (UniProt P19883). Put plainly: FST protein binding to printed compounds – biochemical, small-molecule microarray, 635/667 nm fluorescence, primary screen (AID 1132). To be noted: 635 nm fluorescence, higher = more signal.
For assay [6], the target named is Fibroblast growth factor 2 (Homo sapiens) (UniProt P09038). Put plainly: basic fibroblast growth factor binding to printed compounds – biochemical, small-molecule microarray, 635/667 nm fluorescence, primary screen (AID 1133). To be noted: FGF2, fluorescence 635/667, higher = more signal.
A short description of assay [7]: JC-1 mitochondrial potential readout, lung cancer cells – cell-based, A549, JC-1 fluorescence, basal, 24 h, 100 nL, profiling panel (AID 1138).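 Also: A549 lung adenocarcinoma cells under basal conditions with no added stimulus; test concentration not given here.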 The settings on record: higher = more signal.
For a further assay, the system named is Lefty1. Kind of assay: Lefty1 protein binding to printed compounds – biochemical, small-molecule microarray, 635/667 nm fluorescence, primary screen (AID 1139). To be noted: fluorescence 635/667, higher = more signal.
Assay [8] has as its system wheat germ agglutinin (Triticum aestivum), Alexa647-labelled. Kind of assay: Alexa647-WGA lectin binding to printed small molecules – biochemical, small-molecule microarray, 635/667 nm fluorescence, artefact control for SMM control-protein annotation, profiling panel (AID 1140).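 Also: score merges 667 nm feature emission with signal to noise over triplicate slides.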 To be noted: WGA-A647 binding, 635 nm fluorescence, higher = more signal.
Assay [9] addresses Luciferin 4-monooxygenase (Photinus pyralis) (UniProt P08659). Put plainly: inhibition of purified Photinus pyralis luciferase – biochemical, luminescence, purified enzyme, 2006 set, primary screen (AID 1141).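 Also: cell-free assay with purified firefly luciferase at 100 ng per well in PBS; test concentration not given here.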 To be noted: purified firefly luciferase, SteadyGlo luminescence, 30 min; higher = more signal, called active from +8 up or from −8 down.
Assay [10] has as its system Wnt5a (protein binding on small-molecule microarray). Kind of assay: small molecules binding Wnt5a protein – biophysical, small-molecule microarray, 635/667 nm fluorescence, primary screen (AID 1142).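 Also: fluorescence read at 667 nm with signal to noise per printed feature.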 To be noted: 635 nm fluorescence, higher = more signal.
Assay [11] is described as follows: ATP-based viability of Huh7 replicon cells – cell-based, CellTiter-Glo luminescence, basal, 48 h, cytotoxicity control for HCV replication inhibitor project, primary screen (AID 1143).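 Also: Huh7 hepatoma cells carrying a hepatitis C replication reporter with no stimulus; test concentration not given here.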 To be noted: higher = more signal, called active from +8 up or from −8 down.
Assay [12] in a line: Pseudomonas biofilm growth suppression – PAO1 strain, BacTiter-Glo luminescence, LB-PBS, primary screen (AID 1144). The settings on record: P. aeruginosa PAO1 biofilm, 12 h, higher = more signal.
A short description of assay [13]: basal CRE-LacZ reporter activity in PC12 – cell-based, unstimulated, primary screen (AID 1145). To be noted: no forskolin, luminescence, 4.5 h, higher = more signal, called active from +8 up or from −8 down.
Assay [14] in a line: forskolin-driven CRE-LacZ activity in PC12 – cell-based, CRE-LacZ reporter, forskolin-stimulated, primary screen (AID 1146).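 Also: PC12 cells with 6xCRE LacZ reporter stimulated by forskolin 10 µM; beta-galactosidase reporter signal reflecting CREB driven transcription.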 The settings on record: luminescence, 4.5 h, higher = more signal, called active from +8 up or from −8 down.
In assay [15] the target is Streptavidin (Streptomyces avidinii) (UniProt P22629). Put plainly: compounds binding control protein streptavidin – biophysical, small-molecule microarray, 635/667 nm fluorescence, artefact control for SMM compound annotation, primary screen (AID 1147).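 Also: signal reflects streptavidin binding to arrayed compounds as a control protein.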 The settings on record: higher = more signal.
Assay [16] can be described thus: probe aInhba binding on compound microarray – biochemical, small-molecule microarray, 635/667 nm fluorescence, primary screen (AID 1148).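 Also: score merges 667nm spot fluorescence with signal-to-noise for antibody binding to printed compounds.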 To be noted: higher = more signal.
The target of assay [17] is Torsin-1A (Homo sapiens) (UniProt O14656). Kind of assay: TOR1A wild-type binding on microarray – cell lysate, small-molecule microarray, lysate, 635/667 nm, primary screen (AID 1149). The settings on record: COS7 hTOR1A-WT lysate, 635 nm fluorescence, higher = more signal.
Assay [18] has the same target. Kind of assay: torsin A mutant lysate binding on microarrays – cell lysate, small-molecule microarray, COS7 lysate, 635/667 nm fluorescence, primary screen (AID 1150).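 Also: score pools 667 nm emission and signal to noise measuring lysate protein binding.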 The settings on record: COS7 hTOR1A mutant lysate, 635 nm fluorescence, higher = more signal.
Assay [19] concerns Sonic hedgehog protein (Shh). Kind of assay: Sonic hedgehog microarray binding compounds – biochemical, small-molecule microarray, 635/667 nm fluorescence, primary screen (AID 1151).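 Also: Shh protein binding to compounds spotted on small-molecule microarray slides; score combines spot fluorescence intensity with signal-to-noise across triplicate slides.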 To be noted: 635 nm fluorescence, higher = more signal.

Each structure is given as a SMILES string. Active and inactive are the calls of the source. Unless noted, no rule for the calls is given here.

Fibroblast growth factor 2 (Homo sapiens), sequence (P09038 whole entry, looked up): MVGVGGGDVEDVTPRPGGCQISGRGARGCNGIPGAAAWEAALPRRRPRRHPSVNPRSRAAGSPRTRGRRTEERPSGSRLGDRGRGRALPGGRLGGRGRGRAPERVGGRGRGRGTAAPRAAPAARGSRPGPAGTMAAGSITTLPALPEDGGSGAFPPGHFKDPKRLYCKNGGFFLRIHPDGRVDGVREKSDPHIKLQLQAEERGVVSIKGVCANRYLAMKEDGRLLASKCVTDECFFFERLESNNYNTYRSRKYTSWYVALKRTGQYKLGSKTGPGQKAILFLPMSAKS
Luciferin 4-monooxygenase (Photinus pyralis), sequence (P08659 whole entry, looked up): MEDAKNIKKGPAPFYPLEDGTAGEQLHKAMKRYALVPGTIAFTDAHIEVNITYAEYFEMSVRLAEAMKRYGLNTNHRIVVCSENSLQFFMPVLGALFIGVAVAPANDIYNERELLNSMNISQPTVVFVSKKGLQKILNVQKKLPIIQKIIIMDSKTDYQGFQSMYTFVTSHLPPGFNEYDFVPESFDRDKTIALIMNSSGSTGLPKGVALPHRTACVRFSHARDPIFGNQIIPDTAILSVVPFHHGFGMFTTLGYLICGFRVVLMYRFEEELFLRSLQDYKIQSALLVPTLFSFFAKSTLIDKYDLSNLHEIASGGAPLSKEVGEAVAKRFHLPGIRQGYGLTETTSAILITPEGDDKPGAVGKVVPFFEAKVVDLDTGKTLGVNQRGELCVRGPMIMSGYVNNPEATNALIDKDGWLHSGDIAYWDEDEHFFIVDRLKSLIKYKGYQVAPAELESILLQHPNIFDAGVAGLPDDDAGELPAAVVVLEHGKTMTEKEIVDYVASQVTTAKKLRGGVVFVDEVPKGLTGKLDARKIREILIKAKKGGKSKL
Torsin-1A (Homo sapiens), sequence (O14656 whole entry, looked up): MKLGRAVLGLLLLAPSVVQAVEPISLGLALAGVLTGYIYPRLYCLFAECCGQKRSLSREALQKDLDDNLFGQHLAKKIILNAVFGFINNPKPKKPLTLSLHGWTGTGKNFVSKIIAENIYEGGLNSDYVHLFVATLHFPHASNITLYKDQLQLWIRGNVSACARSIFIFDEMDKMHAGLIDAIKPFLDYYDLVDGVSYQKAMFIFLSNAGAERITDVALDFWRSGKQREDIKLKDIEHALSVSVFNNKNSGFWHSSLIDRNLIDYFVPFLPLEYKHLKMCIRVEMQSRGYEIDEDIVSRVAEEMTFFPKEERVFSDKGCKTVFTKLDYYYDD
Follistatin (Homo sapiens), sequence (P19883 whole entry, looked up): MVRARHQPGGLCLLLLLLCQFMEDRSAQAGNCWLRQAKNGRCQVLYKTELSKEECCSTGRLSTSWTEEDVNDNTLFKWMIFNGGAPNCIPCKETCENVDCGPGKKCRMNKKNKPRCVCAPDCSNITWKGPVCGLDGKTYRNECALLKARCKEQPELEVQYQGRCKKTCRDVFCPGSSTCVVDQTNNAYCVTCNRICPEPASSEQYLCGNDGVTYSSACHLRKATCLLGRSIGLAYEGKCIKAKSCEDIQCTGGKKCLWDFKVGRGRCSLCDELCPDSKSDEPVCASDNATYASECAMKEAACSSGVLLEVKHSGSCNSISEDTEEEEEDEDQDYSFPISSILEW
Focal adhesion kinase 1 (Homo sapiens), sequence (Q05397 whole entry, looked up): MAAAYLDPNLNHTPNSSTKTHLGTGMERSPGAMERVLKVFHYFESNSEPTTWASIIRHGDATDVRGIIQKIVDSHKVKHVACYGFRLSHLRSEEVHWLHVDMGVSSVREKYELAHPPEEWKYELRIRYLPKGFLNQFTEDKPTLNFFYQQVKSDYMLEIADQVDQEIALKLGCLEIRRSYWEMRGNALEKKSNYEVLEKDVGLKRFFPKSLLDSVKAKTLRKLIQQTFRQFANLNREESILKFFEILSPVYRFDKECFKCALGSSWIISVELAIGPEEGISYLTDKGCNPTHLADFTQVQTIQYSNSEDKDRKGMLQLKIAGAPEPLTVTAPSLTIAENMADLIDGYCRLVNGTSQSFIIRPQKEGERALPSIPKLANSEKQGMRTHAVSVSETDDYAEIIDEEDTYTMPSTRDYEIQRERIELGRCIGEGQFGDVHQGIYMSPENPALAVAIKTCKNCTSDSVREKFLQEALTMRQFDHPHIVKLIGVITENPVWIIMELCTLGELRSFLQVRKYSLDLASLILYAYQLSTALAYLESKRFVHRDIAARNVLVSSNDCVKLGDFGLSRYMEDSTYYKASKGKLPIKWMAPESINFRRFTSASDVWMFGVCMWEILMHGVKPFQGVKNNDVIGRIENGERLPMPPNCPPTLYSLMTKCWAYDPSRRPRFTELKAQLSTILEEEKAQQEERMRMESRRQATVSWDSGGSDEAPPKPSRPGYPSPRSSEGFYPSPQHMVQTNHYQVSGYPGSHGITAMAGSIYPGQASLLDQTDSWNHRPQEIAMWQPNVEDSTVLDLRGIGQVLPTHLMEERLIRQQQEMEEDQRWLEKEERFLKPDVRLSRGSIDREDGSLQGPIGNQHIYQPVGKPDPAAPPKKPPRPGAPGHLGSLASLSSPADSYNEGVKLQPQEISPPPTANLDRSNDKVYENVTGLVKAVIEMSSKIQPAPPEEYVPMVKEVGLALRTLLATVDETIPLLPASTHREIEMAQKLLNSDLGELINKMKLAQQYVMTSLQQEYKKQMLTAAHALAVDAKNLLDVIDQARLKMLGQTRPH
Streptavidin (Streptomyces avidinii), sequence (P22629 whole entry, looked up): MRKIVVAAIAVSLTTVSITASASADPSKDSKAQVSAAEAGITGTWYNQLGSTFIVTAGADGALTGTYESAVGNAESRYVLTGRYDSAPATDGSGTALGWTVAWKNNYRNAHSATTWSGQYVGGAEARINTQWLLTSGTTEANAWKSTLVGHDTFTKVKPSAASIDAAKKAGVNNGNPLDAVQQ

In the case of `C=CCOC(=O)[C@@H]1[C@H]2C(=O)O[C@H](c3ccccc3)[C@H](c3ccccc3)N2[C@H](c2ccc(OCCOC(=O)[C@H]3C[C@H]4C(=O)N[C@@H](CCCCNC(C)=O)C(=O)N4[C@H]3c3cccc(OCCO)c3)cc2)[C@@]12C(=O)Nc1ccc(I)cc12`, the composite z-score in assay [1] worked out at 1.98; in [2], 1.19; in assay [3], 0.323; in [4] it was 0.777; in assay [5], 1.43; in [6], 1.45. For the same compound, the composite z-score in the assay with Lefty1 was 1.28; in [8], -0.045; in [10], 0.218; in assay [15] it was 0.356; in [16] it was -0.0313; with Torsin-1A (Homo sapiens) [17], 1.01. The composite z-score in the assay with Torsin-1A (Homo sapiens) [18] came to 0.495; in assay [19], 1.89. Moreover, the z-score in assay [7] was -1.11; in assay [9] it was -0.662 (inactive); in assay [11], -0.495 (inactive); in [12] it was -0.929 (inactive); in assay [13], -0.256 (inactive); in [14], 0.215 (inactive).

Take `O=C(O)[C@]1(Cc2ccccc2)N=C(c2ccc(OCCCO)cc2)O[C@@H]1c1ccccc1`: the composite z-score is 1.03 in assay [1]; -0.0591 in assay [2]; 0.136 in assay [3]; -0.0288 in assay [4]; -0.431 in [5]; -0.846 in assay [6]. Also, the composite z-score in the assay on Lefty1 was -0.296; in assay [8], -0.218; in assay [10] it was -0.159; in assay [15], -0.423; in [16], -0.119; with Torsin-1A (Homo sapiens) [17] it was -0.639. Besides, the composite z-score with Torsin-1A (Homo sapiens) [18] is -0.411; in assay [19], -1.78. Further, the z-score is -0.069 in assay [7]; 0.779 (inactive) in assay [9]; -1.14 (inactive) in assay [11]; 0.534 (inactive) in assay [12]; -0.445 (inactive) in assay [13]; -0.471 (inactive) in assay [14].

Regarding `COc1ccc([Si](C)(C)[C@H]2[C@H](CCn3cc([C@H](O)c4ccccc4)nn3)O[C@@]3(C(=O)N(Cc4ccc(N5CCOC5=O)cc4)c4ccccc43)[C@@H]2C)cc1`, the composite z-score in [1] is -0.194; in [2], -0.993; in [3], -0.775; in assay [4] it was -0.231; in assay [5] it was -0.988; in [6], -0.785. Further, the composite z-score in the assay with Lefty1 is -0.919; in assay [8] it was -0.0383; in assay [10], -0.271; in [15] it was -0.303; in assay [16], -0.208; in the assay with Torsin-1A (Homo sapiens) [17], -0.995. In addition, the composite z-score is -1.35 with Torsin-1A (Homo sapiens) [18] and -0.25 in assay [19]. The z-score in assay [7] was 1.26; in [9], -0.278 (inactive); in [11], -1.3 (inactive); in [12], -0.434 (inactive); in assay [13], 0.804 (inactive); in assay [14], -0.889 (inactive).

For the compound `COc1ccc(NN2C(C(O)c3ccco3)C=CC3C(=O)N(C4CCCCC4)C(=O)C32)cc1` (stereo not given), the composite z-score in [1] was 1.04; in [2] it was 1.22; in [3], 0.653; in [4], 0.936; in assay [5], 1.25; in assay [6], 0.484. Also, the composite z-score with Lefty1 is 0.655; in assay [8] it was 1.19; in assay [10] it was 0.495; in [15], 0.965; in [16], 0.0471; with Torsin-1A (Homo sapiens) [17], 0.95. Besides, the figures for the composite z-score (in the assay with Torsin-1A (Homo sapiens) [18]; in [19]) were 1.1 and 1.28, respectively. For the same compound, the z-score in assay [7] is 0.265; in [9] it was -0.358 (inactive); in [11], -0.829 (inactive); in [12], -0.522 (inactive); in assay [13], 0.323 (inactive); in assay [14] it was 0.565 (inactive).

In the case of `COc1ccc([Si](C)(C)[C@H]2[C@H](CCn3cc(CCO)nn3)O[C@@]3(C(=O)N(Cc4ccc(N5C(=O)c6cccc7cccc5c67)cc4)c4ccccc43)[C@@H]2C)cc1`, the composite z-score in [1] stood at 1.12; in assay [2], 1.2; in assay [3], 0.379; in assay [4] it was 0.431; in assay [5], 1.23; in assay [6] it was 0.949. The composite z-score in the assay on Lefty1 was 1.31; in [8], 0.578; in assay [10], 0.426; in [15], 0.798; in assay [16] it was -0.0933; with Torsin-1A (Homo sapiens) [17], 0.316. For the same compound, the composite z-score with Torsin-1A (Homo sapiens) [18] came to 0.238; in [19], 2.08. The z-score in assay [7] was -0.932; in assay [9], 0.303 (inactive); in assay [11], -7.91 (inactive); in assay [12] it was -0.152 (inactive); in [13], 1.12 (inactive); in [14], -0.213 (inactive).
